The structures appear in SMILES notation. Active and inactive are the calls of the source. Unless noted, how the calls were made is not given here.

For experiment [1], the system named is XIP peptide (Xip251-270) binding. Description: XIP fragment 251-270 binding compounds – biochemical, small-molecule microarray, fluorescence 635/667 nm, 0.1 µg/mL protein, primary screen (AID 1182). Particulars: fluorescent protein binding, 635 nm, higher = more signal, called active from +8 up or from −8 down.
The subject of the next experiment is XIP peptide (Xip251-270). Description: compounds binding XIP fragment 251-270 – biochemical, small-molecule microarray, fluorescence 635/667 nm, 0.5 µg/mL protein, primary screen (AID 1183). As to conditions: fluorescence 635 nm, higher = more signal.
The nature of experiment [2]: blood-stage malaria parasite viability loss – strain 3D7, DAPI fluorescence, 100 nL, primary screen (AID 1184).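 Further: parasites grown inside human red blood cells in medium with human serum.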 As to conditions: P. falciparum 3D7 growth, 3 d, higher = more signal.
Experiment [3] deals with Homeobox protein Hox-A13 (Mus musculus) (UniProt Q62424). Put plainly: disruptors of Hoxa13 oligonucleotide interaction – biochemical, fluorescence polarization, labeled oligonucleotide, primary screen (AID 1185). Particulars: Hoxa13:DNA binding, 15 min, higher = more signal, called active from +8 up or from −8 down. On the technique in general: In fluorescence polarisation assays a small probe gives low polarisation when free and higher when bound to something large.
Sequence of Homeobox protein Hox-A13 (Mus musculus) (Q62424 whole entry, looked up): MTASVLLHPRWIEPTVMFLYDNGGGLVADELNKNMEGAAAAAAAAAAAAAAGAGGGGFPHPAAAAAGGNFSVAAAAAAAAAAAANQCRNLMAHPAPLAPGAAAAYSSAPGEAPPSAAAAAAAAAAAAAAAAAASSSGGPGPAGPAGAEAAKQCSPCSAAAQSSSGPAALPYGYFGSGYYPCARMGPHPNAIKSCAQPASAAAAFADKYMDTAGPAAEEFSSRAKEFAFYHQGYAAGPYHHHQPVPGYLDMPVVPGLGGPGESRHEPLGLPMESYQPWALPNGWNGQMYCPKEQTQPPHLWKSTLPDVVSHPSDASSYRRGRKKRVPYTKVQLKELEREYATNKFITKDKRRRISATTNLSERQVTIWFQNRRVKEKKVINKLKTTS

The nature of experiment [4]: blockers of DNA damage checkpoint Chk1 activation – imaging, HeLa, hydroxyurea, phospho-Chk1 antibody, percent positive cells, primary screen (AID 1186). Particulars: hydroxyurea-induced phospho-Chk1 immunofluorescence imaging, higher = more signal.
A short description of experiment [5]: blockers of DNA damage checkpoint Chk1 activation – imaging, HeLa, hydroxyurea, phospho-Chk1 nuclear intensity, primary screen (AID 1187). Particulars: hydroxyurea-induced phospho-Chk1 immunofluorescence imaging, higher = more signal.

In the case of `CC1(C)C(=O)C(c2ccccc2)=C2CN3C(=O)N(CCc4ccccc4)C(=O)C3(Cc3ccc(C(F)(F)F)cc3)C=C21` (stereo not drawn), the composite z-score in experiment [1] was 0.251 (inactive); in the experiment with XIP peptide (Xip251-270), 0.279. Further, the z-score in experiment [2] was -0.745; in experiment [3] it was -1.55 (inactive); in experiment [4], 0.175 (inactive); in experiment [5] it was 0.0024 (inactive).

On to `O=C1O[C@H](c2ccccc2)[C@H](c2ccccc2)N2[C@H]1[C@@H](C(=O)N1CCCCCCC1)[C@]1(C(=O)Nc3ccc(C#CC4(O)CCCCCC4)cc31)[C@H]2c1ccc(O)cc1`, for which the composite z-score is 1.81 (inactive) in experiment [1] and 0.466 in the experiment with XIP peptide (Xip251-270). The z-score in experiment [2] is -0.372; in experiment [3], 1.68 (inactive); in experiment [4] it was -0.216 (inactive); in experiment [5], -1.07 (inactive).

Regarding `Cc1ccc(N2C(=O)c3ccccc3[C@](C)(C(=O)NCc3ccccc3)[C@@H]2c2ccc(CO)cc2)nc1`, the composite z-score in experiment [1] is -0.353 (inactive); in the experiment with XIP peptide (Xip251-270) it was -0.33. The z-score in experiment [2] was -1.34; in experiment [3] it was -0.408 (inactive); in experiment [4] it was -0.0668 (inactive); in experiment [5] it was 0.0633 (inactive).

Take `C=CCC(OC(C)=O)[C@@H]1[C@@H](N(Cc2ccc(-c3cccc(C(F)(F)F)c3)o2)C(=O)c2cccc3ccccc23)c2cc(OCCCO)ccc2N1C(=O)Cc1ccc(OC)cc1` (stereo partly drawn): the composite z-score in experiment [1] was 0.309 (inactive); in the experiment on XIP peptide (Xip251-270), 0.456. In addition, the z-score in experiment [2] was -2.43; in experiment [3], -1.92 (inactive); in experiment [4], -0.48 (inactive); in experiment [5], 0.0284 (inactive).

On to `C=CCC(OC(C)=O)[C@@H]1[C@@H](N(Cc2ccc(-c3ccccc3)cc2)C(=O)Cc2ccc(F)cc2)c2cc(OCCCO)ccc2N1C(=O)Cc1ccc2ccccc2c1` (stereo partly drawn), for which the composite z-score in experiment [1] was -0.632 (inactive); in the experiment on XIP peptide (Xip251-270), 0.233. For the same compound, the z-score in experiment [2] was -1.3; in experiment [3], -1.5 (inactive); in experiment [4], 0.433 (inactive); in experiment [5], -0.048 (inactive).

Turning to `[N-]=[N+]=NCc1ccccc1[C@H]1OC(c2ccc(OCCCO)cc2)=N[C@@]1(CCS(=O)(=O)c1ccccc1)C(=O)NCc1ccccc1`, the composite z-score was -0.165 (inactive) in experiment [1] and 0.68 with XIP peptide (Xip251-270). In addition, the z-score in experiment [2] was -2.28; in experiment [3], -0.495 (inactive); in experiment [4], -0.189 (inactive); in experiment [5], 0.283 (inactive).

Regarding `COc1cc(NN2C(C(O)c3ccc(I)cc3)C=CC3C(=O)N(c4ccccc4)C(=O)C32)cc(OC)c1OC` (stereo not drawn), the composite z-score is 0.204 (inactive) in experiment [1] and 0.816 in the experiment with XIP peptide (Xip251-270). For the same compound, the z-score in experiment [2] was -0.908; in experiment [3] it was -4.54 (inactive); in experiment [4], 0.505 (inactive); in experiment [5], 0.241 (inactive).

Take `C=CCC(OC(C)=O)[C@@H]1[C@@H](N(Cc2ccc(-c3cccc(C(F)(F)F)c3)o2)C(=O)c2ccc(C)cc2)c2cc(OCCCO)ccc2N1C(=O)Cc1ccc(OC)cc1` (stereo partly drawn): the composite z-score in experiment [1] is -0.635 (inactive); with XIP peptide (Xip251-270) it was -0.0047. Further, the z-score in experiment [2] was -0.549; in experiment [3], -0.791 (inactive); in experiment [4], -0.159 (inactive); in experiment [5], 0.0947 (inactive).

On to `O=C(CS)NCCCCCCNC(=O)[C@@H]1C[C@@H]2C(=O)NCC(=O)N2[C@@H]1c1ccc(O)cc1`, for which the figures for the composite z-score (in experiment [1]; in the experiment on XIP peptide (Xip251-270)) were 1.06 (inactive) and 0.897, respectively. Moreover, the z-score in experiment [2] is 0.271; in experiment [3], -1.63 (inactive); in experiment [4], -0.0858 (inactive); in experiment [5], 0.201 (inactive).

In the case of `CC(C)(C)OC(=O)CC[C@]1(C(=O)N2CCCCC2)COC(c2ccc(OCCCO)cc2)=N1`, the composite z-score is 0.252 (inactive) in experiment [1] and 0.643 in the experiment with XIP peptide (Xip251-270). For the same compound, the z-score is -1.4 in experiment [2], -4.56 (inactive) in experiment [3], -0.334 (inactive) in experiment [4] and 0.131 (inactive) in experiment [5].

`CCOC(=O)C1=CCN(S(=O)(=O)c2ccc(C)cc2)C1c1ccccc1` (stereo not drawn): the values for the composite z-score (in experiment [1]; with XIP peptide (Xip251-270)) were 0.866 (inactive) and 0.805, respectively. For the same compound, the z-score in experiment [2] was -0.584; in experiment [3], -3.71 (inactive); in experiment [4] it was 0.607 (inactive); in experiment [5] it was 0.346 (inactive).

In the case of `CC(C)C(=C=CC[C@H](O)c1cccc(OCCO)c1)CCO`, the composite z-score was 0.675 (inactive) in experiment [1] and 0.0075 in the experiment on XIP peptide (Xip251-270). The z-score in experiment [2] was 0.585; in experiment [3], -1.92 (inactive); in experiment [4] it was 0.0348 (inactive); in experiment [5] it was 0.549 (inactive).

As for `O=C1N[C@@H](Cc2ccccc2)C(=O)N2[C@@H]1C[C@@H](C(=O)O)[C@H]2c1ccc(O)cc1`, the composite z-score in experiment [1] was 0.24 (inactive); in the experiment with XIP peptide (Xip251-270), 0.649. Further, the z-score in experiment [2] was -0.394; in experiment [3], -2.41 (inactive); in experiment [4], -0.0256 (inactive); in experiment [5] it was 0.0853 (inactive).

For the compound `CC1CC/C=C\[C@H]2OC34C=CCN(C(C)(C)C)C(=O)[C@H]3N(C(CO)C(C)C)C(=O)[C@@H]4C2C(=O)O1` (stereo partly drawn), the composite z-score in experiment [1] was 1.27 (inactive); in the experiment on XIP peptide (Xip251-270) it was -0.142. Also, the z-score was -0.459 in experiment [2], -5.73 (inactive) in experiment [3], 0.015 (inactive) in experiment [4] and 0.277 (inactive) in experiment [5].

`COCC(=C=CC[C@@H](O)c1cccc(OCCO)c1)CCO`: the composite z-score in experiment [1] is 1.14 (inactive); in the experiment with XIP peptide (Xip251-270), -0.347. In addition, the z-score in experiment [2] was -0.315; in experiment [3], -1.85 (inactive); in experiment [4], -1.38 (inactive); in experiment [5] it was -0.0691 (inactive).

`COC(=O)[C@@]1(Cc2ccc(OC)cc2)[C@H]2c3cc(C(=O)N4CCCC4)n(Cc4cc(C)n(C)n4)c3C[C@H]2CN1C(=O)c1ccccc1`: the composite z-score was 1.26 (inactive) in experiment [1] and 0.528 with XIP peptide (Xip251-270). The z-score in experiment [2] is -1.44; in experiment [3], -4.85 (inactive); in experiment [4], -0.6 (inactive); in experiment [5] it was -0.279 (inactive).

In the case of `COC(=O)C(CC#Cc1ccc2c(c1)[C@]1(C(=O)N2)[C@H](c2ccc(O)cc2)N2[C@H](c3ccccc3)[C@H](c3ccccc3)OC(=O)[C@H]2[C@@H]1C(=O)N1CCCCCCC1)C(=O)OC`, the composite z-score in experiment [1] was 0.225 (inactive); with XIP peptide (Xip251-270), 0.59. The z-score in experiment [2] is -1.92; in experiment [3] it was 2.08 (inactive); in experiment [4], -0.0422 (inactive); in experiment [5], 0.413 (inactive).

As to `C=CCN1C(=O)[C@@]2(O[C@@H](CCO)[C@H]([Si](C)(C)c3ccc(OC)cc3)[C@H]2C)c2cc(N3CCOC3=O)ccc21`, the composite z-score was 0.341 (inactive) in experiment [1] and 0.68 in the experiment on XIP peptide (Xip251-270). The z-score in experiment [2] was -2.39; in experiment [3], -5.97 (inactive); in experiment [4], -0.0674 (inactive); in experiment [5], 0.0448 (inactive).

The values are drawn from PubChem BioAssay.
